Measurements taken from PubChem BioAssay (NCI).
This is part of a sample that, as a whole, favours compounds with a hit. Of some 83,000 tested, about 20% had one in any assay.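 In brief: 96-well plates, 48 h treatment, single concentration, percent growth endpoint.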

Tests used:
Test in all cases: NCI-60 one-dose screen, 48 h (100 = growth as untreated, 0 = no growth, -100 = all killed)
Conditions in all cases: 10 µM unless noted; active = growth percent below 10; inactive = the rest
NCI-H23 lung = tested on: NCI-H23 lung
NCI-H226 lung = tested on: NCI-H226 lung
NCI-H322M lung = tested on: NCI-H322M lung
HOP-62 NSCLC = tested on: HOP-62 NSCLC
NCI-H460 lung = tested on: NCI-H460 lung
HOP-92 NSCLC = tested on: HOP-92 NSCLC
NCI-H522 lung = tested on: NCI-H522 lung
A549/ATCC NSCLC = tested on: A549/ATCC NSCLC
786-0 renal = tested on: 786-0 renal
COLO 205 colon = tested on: COLO 205 colon
DU-145 prostate = tested on: DU-145 prostate
K-562 leukemia = tested on: K-562 leukemia
MALME-3M melanoma = tested on: MALME-3M melanoma
MDA-MB-231 breast = tested on: MDA-MB-231 breast
RXF 393 renal = tested on: RXF 393 renal
SF-268 CNS = tested on: SF-268 CNS
SF-539 CNS = tested on: SF-539 CNS
UACC-257 melanoma = tested on: UACC-257 melanoma
M14 melanoma = tested on: M14 melanoma

Measured: growth

CC(=O)c1nn(-c2ccccc2)/c(=N\N=C\c2coc3ccc(F)cc3c2=O)s1
inactive: NCI-H23 lung 96.8% | NCI-H226 lung 86% | NCI-H322M lung 104% | HOP-62 NSCLC 85.6% | NCI-H460 lung 102% | HOP-92 NSCLC 90.6% | NCI-H522 lung 101% | A549/ATCC NSCLC 109% | 786-0 renal 110% | COLO 205 colon 111% | DU-145 prostate 111% | K-562 leukemia 94.5% | MALME-3M melanoma 102% | MDA-MB-231 breast 88.3% | RXF 393 renal 116% | SF-268 CNS 87.8% | SF-539 CNS 94.4% | UACC-257 melanoma 116% | M14 melanoma 93.5%

FC(F)(F)C1=NNC(c2ccc3ccccc3c2)=NN1
inactive: NCI-H23 lung 94.2% | NCI-H226 lung 87.4% | NCI-H322M lung 103% | HOP-62 NSCLC 106% | NCI-H460 lung 101% | HOP-92 NSCLC 95.6% | NCI-H522 lung 97.2% | A549/ATCC NSCLC 102% | 786-0 renal 107% | COLO 205 colon 105% | DU-145 prostate 104% | K-562 leukemia 95.2% | MALME-3M melanoma 107% | MDA-MB-231 breast 81.9% | RXF 393 renal 123% | SF-268 CNS 100% | SF-539 CNS 93.9% | UACC-257 melanoma 104% | M14 melanoma 98.3%

CCOC(=O)c1ccc(N(CCC(=O)O)C(C)=O)cc1
inactive: NCI-H23 lung 111% | NCI-H226 lung 102% | NCI-H322M lung 92.1% | HOP-62 NSCLC 108% | NCI-H460 lung 111% | HOP-92 NSCLC 96.2% | NCI-H522 lung 95% | A549/ATCC NSCLC 104% | 786-0 renal 104% | COLO 205 colon 119% | DU-145 prostate 122% | K-562 leukemia 103% | MALME-3M melanoma 99.8% | MDA-MB-231 breast 110% | RXF 393 renal 106% | SF-268 CNS 119% | SF-539 CNS 107% | UACC-257 melanoma 98.2% | M14 melanoma 105%

CC(C)COC(=O)NC(C)(C)C
inactive: NCI-H23 lung 101% | NCI-H226 lung 104% | NCI-H322M lung 100% | HOP-62 NSCLC 107% | NCI-H460 lung 107% | HOP-92 NSCLC 98.9% | NCI-H522 lung 71.5% | A549/ATCC NSCLC 101% | 786-0 renal 98.1% | COLO 205 colon 106% | DU-145 prostate 115% | K-562 leukemia 92.8% | MALME-3M melanoma 107% | MDA-MB-231 breast 119% | RXF 393 renal 113% | SF-268 CNS 109% | SF-539 CNS 101% | UACC-257 melanoma 102% | M14 melanoma 104%

Oc1ccc(Cl)cc1-c1cc(-c2ccccc2Cl)[nH]n1
inactive: NCI-H23 lung 47.8% | NCI-H226 lung 81.8% | NCI-H322M lung 65.1% | HOP-62 NSCLC 63.3% | NCI-H460 lung 37.1% | HOP-92 NSCLC 20.6% | NCI-H522 lung 27.4% | A549/ATCC NSCLC 53.1% | 786-0 renal 84.7% | COLO 205 colon 104% | DU-145 prostate 73.3% | K-562 leukemia 37.8% | MALME-3M melanoma 71.1% | MDA-MB-231 breast 21.7% | RXF 393 renal 84.2% | SF-268 CNS 49.6% | SF-539 CNS 83.4% | UACC-257 melanoma 81.8% | M14 melanoma 84.9%

Cc1c(O)c(=O)n(-c2ccccc2)n1C
inactive: NCI-H23 lung 101% | NCI-H226 lung 100% | NCI-H322M lung 108% | HOP-62 NSCLC 100% | NCI-H460 lung 118% | HOP-92 NSCLC 96.3% | NCI-H522 lung 110% | A549/ATCC NSCLC 105% | 786-0 renal 101% | COLO 205 colon 111% | DU-145 prostate 116% | K-562 leukemia 106% | MALME-3M melanoma 112% | MDA-MB-231 breast 99.1% | RXF 393 renal 124% | SF-268 CNS 114% | SF-539 CNS 97.6% | UACC-257 melanoma 119% | M14 melanoma 100%

CCOC(=O)Nc1ccc2nc(-c3cscn3)[nH]c2c1
inactive: NCI-H23 lung 71.6% | NCI-H226 lung 63.5% | NCI-H322M lung 63.1% | HOP-62 NSCLC 54.1% | NCI-H460 lung 21.7% | HOP-92 NSCLC 114% | NCI-H522 lung 43.7% | A549/ATCC NSCLC 45% | 786-0 renal 67.7% | COLO 205 colon 29% | DU-145 prostate 72.9% | K-562 leukemia 19.1% | MALME-3M melanoma 22% | MDA-MB-231 breast 59.9% | RXF 393 renal 39.2% | SF-268 CNS 66.5% | SF-539 CNS 62.9% | UACC-257 melanoma 66.6% | M14 melanoma 16.1%

[O-]/[N+](=C\c1ccccc1)CC1(O)CCCCC1
inactive: NCI-H23 lung 104% | NCI-H226 lung 99.5% | NCI-H322M lung 112% | HOP-62 NSCLC 109% | NCI-H460 lung 103% | HOP-92 NSCLC 78% | NCI-H522 lung 93.7% | A549/ATCC NSCLC 101% | 786-0 renal 109% | COLO 205 colon 117% | DU-145 prostate 109% | K-562 leukemia 95.7% | MALME-3M melanoma 108% | MDA-MB-231 breast 101% | RXF 393 renal 107% | SF-268 CNS 105% | SF-539 CNS 97% | UACC-257 melanoma 102% | M14 melanoma 109%
